Screening data deposited in PubChem by National Center for Advancing Translational Sciences (NCATS).
HTT aggregate – mutant huntingtin aggregation inhibition | PC12 HttQ103-GFP aggregates, Acumen cytometry, 40 h | Potency, µM (series often up to 46.1 µM), for inactives: top-dose activity change, negative = inhibition, actives largely listed as inhibitors | hit rate 1.1% among 220,000 | AID 1688; note: potency is the fitted concentration of half-maximal effect; % is set by controls: 0 for no effect and ±100 for the full control effect; nearly all actives have a fitted effect of over 60% in size
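Ecdysone-promoter PC12 model expressing HTT exon 1 Q103 fused to GFP, induced by tebufenozide at 100 nM final. Compounds titrated; aggregates sized 1–25 µm scored on a 488 nm laser cytometer.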
HTT cytoprotect – cytoprotection in Huntington HTT-Q103 PC12 cell model | AID 1471 | hit rate 0.14% among 230,000 | Potency, µM (top dose mostly 56.4 µM), inactives show cytoprotection (ATP increase), actives largely listed as activators | PC12 HTT-Q103 induced, cytoprotection, ATP luminescence, 40 h; note: potency is the fitted concentration of half-maximal effect; % of control where 0% means no effect; nearly all actives have a fitted effect of over 45% in size
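Cells were plated at 1500 per well in phenol red-free DMEM with 5% equine and 5% calf serum. Tebufenozide (100 nM final) and compounds were added, then ATPlite reagent, and luminescence was read.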
NPSR antag – neuropeptide S receptor (human) antagonism, cAMP; Q6W5P4; Potency, µM (highest dose often 38.3 µM), without a hit: at the highest dose activity change, negative = inhibition, most hits filed as inhibitors; CHO-NPSR cells, cAMP TR-FRET, antagonist mode; hit rate 1% among 220,000; note: potency is the fitted concentration of half-maximal effect; % is set by controls: 0 for no effect and ±100 for the full control effect; nearly all actives have a fitted effect of over 50% in size
Target sequence (Q6W5P4 whole entry, looked up): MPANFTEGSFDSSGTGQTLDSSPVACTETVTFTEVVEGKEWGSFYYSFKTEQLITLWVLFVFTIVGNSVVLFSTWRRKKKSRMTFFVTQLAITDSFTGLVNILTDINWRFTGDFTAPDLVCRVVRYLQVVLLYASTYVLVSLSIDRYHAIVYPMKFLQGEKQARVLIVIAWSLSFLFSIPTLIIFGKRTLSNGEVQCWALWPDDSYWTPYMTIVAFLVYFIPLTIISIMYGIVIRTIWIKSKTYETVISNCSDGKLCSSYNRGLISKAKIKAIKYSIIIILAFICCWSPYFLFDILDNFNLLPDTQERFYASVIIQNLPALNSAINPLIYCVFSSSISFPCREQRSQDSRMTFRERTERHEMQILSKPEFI
IMPase Li inh – membrane-permeable IMPase blocker, potentiated with lithium; AID 1457; hit rate 0.35% among 210,000; CHO-M1 cells, IP1 TR-FRET (IP-One), carbachol + lithium; Potency, µM (doses to about 59.4 µM), inactives show top-dose activity, negative = IMPase inhibition, most hits filed as inhibitors;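 note: IP1 builds up when IMPase is blocked and the TR-FRET signal falls; potency is the fitted concentration of half-maximal effect; plate controls were basal vehicle for no effect and high inhibitor control for full effect; nearly all actives have a fitted effect of over 50% in size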
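Lithium-sensitised IP1 accumulation assay; M1-expressing CHO cells treated 30 min at 37C with compound. Competitive antibody detection by time-resolved FRET followed a 10 min room-temperature lysis step.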
IMPase cell inh – cell-permeable inhibitors of inositol monophosphatase (IMPase); AID 901; CHO-M1 cells, IP1 accumulation, HTRF TR-FRET ratio; inhibition (IP1 accumulation), % at 46.1 µM; P97697; 120,000 tested, under 10 active; active = well fitted curve in the direction sought with a large enough effect in the signal ratio, not every such curve was filed as active; inconclusive = small, poorly fitted or top-dose-only effect, or a change in a side signal; inactive = no such curve, though single readings can be large or run the other way; the % refers to the signal ratio;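 note: cells stimulated with carbachol in lithium chloride buffer; plate controls were DMSO basal wells for no effect and reference inhibitor wells for full effect; higher means more IMPase inhibition seen as more IP1 and lower FRET ratio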
Target sequence (P97697 whole entry, looked up): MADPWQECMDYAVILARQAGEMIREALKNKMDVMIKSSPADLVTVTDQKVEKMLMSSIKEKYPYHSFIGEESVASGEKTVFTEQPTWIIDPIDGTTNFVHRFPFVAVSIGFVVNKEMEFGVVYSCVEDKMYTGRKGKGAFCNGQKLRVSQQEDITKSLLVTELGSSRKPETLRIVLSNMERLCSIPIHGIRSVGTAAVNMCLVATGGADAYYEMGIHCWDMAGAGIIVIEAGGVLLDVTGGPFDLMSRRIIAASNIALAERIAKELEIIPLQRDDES
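Measured: the HTRF emission ratio (665/620 nm) plus the 620 nm donor channel, each fitted to the Hill equation to give AC50. Cells were CHO-M1 given compounds up to 46 uM and a 30 min carbachol stimulation at 37C.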
PNC inhibitor – blocks assembly of the perinucleolar compartment | hit rate 3.1% among 140,000 | AID 2417 | PC3M PTB-GFP, PNC prevalence imaging, 16 h; active compounds read low | activity change (PNC), negative = inhibition, % at 10 µM;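 active = readout at or below -70, meaning at least 70% loss of cells showing the perinucleolar compartment, a nuclear body marking cancer cells; inconclusive = readout between -30 and a set limit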;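 note: plate controls were DMSO wells for no effect and camptothecin positive control wells for full effect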
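Compounds are pinned in duplicate onto adhered PC3M cells stably expressing GFP-tagged PTB and incubated 16 h at 37 C. Cells are then fixed, nuclei stained with Hoechst, and PNC-positive cells counted.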
Starred values were filed as active, the others as inactive; ? = inconclusive; / = no result shown; [ ] = dose if it differs, or a comment. Compounds with a hit are over-represented: about 3.4% of the library has one in this group of screens. Unless noted, calls come from the whole dose curve; as a rule, active = well fitted curve in the direction sought with a large enough effect; inconclusive = small, poorly fitted or top-dose-only effect, or another doubt; inactive = no such curve, though single readings can be large; an effect the other way counts as inactive or inconclusive.

SMILES | HTT aggregate | HTT cytoprotect | NPSR antag | IMPase Li inh | IMPase cell inh | PNC inhibitor
CCN(CC)S(=O)(=O)c1ccc(NC(=O)Nc2cccc(C(F)(F)F)c2)cc1 | 16µM* | -63% | 16µM* | 25%[38.3 µM] | 10 | 16
O=S(c1ccc2ccccc2c1)c1cnns1 (stereo not drawn) | 18µM* | -88% | 10µM* | -5%[38.3 µM] | 14 | -13
CCN(CC)c1ccc(/C=N/Nc2nc3ccccc3[nH]2)cc1 | ? | -4%[10 µM] | 5µM* | 3% | / | -18
CN(C)CC/C=C1\c2ccccc2COc2ccc(CC(=O)O)cc21 | 18% | -35% | / | / | / | /
CC1(C)CC(NC(=O)c2ccccn2)CC(C)(C)N1O | 7% | -5% | 14% | -1% | / | /
CCN(CC)c1ccc(Nc2nc(N3CCOCC3)c3ccccc3n2)cc1 | 7.9µM* | -4% | -6%[46.1 µM] | 49%[38.3 µM] | 19 | 36
Brc1cc(Br)c2nc(-c3cccs3)ccc2c1 | 9% | -8% | 25%[46.1 µM] | 10µM* | ? | 18
CC(C)Cn1c(/C=N/Nc2nc3ccccc3[nH]2)nc2ccccc21 | 6.3µM* | -40%[10 µM] | ? | 23% | / | 40
COc1ccc(NCc2nnc(SCC(=O)Nc3ccccc3OC)o2)cc1 | 18% | 16% | -6%[46.1 µM] | 29%[38.3 µM] | 11 | -105*
CS(=O)(=O)c1ccc(Cn2c3c(c4cc(F)cc(F)c42)CCC[C@H]3CC(=O)O)cc1 | / | ? | / | 12% | -3 | /
CCOC(=O)C1CCCN(Cc2nc(CC3CC3)no2)C1 (stereo not drawn) | -5%[9.22 µM] | -7%[10 µM] | 15% | / | / | /
COc1ccc(CCNS(=O)(=O)c2cccs2)cc1 | 1% | -7% | 0%[46.1 µM] | 16%[38.3 µM] | 16 | 32
CCCCOc1ccc(-c2nc(-c3cccnc3)no2)cc1 | ? | -24%[10 µM] | -9%[46.1 µM] | 39%[38.3 µM] | -9 | ?
NC(=O)NCCS[C@H]1CCCC[C@@H]1O | / | -10%[10 µM] | / | 3% | / | /
O=C(COC(=O)CCCN1C(=O)c2cccc3cccc(c23)C1=O)Nc1cccc(C(F)(F)F)c1 | 21% | -3%[10 µM] | -6% | 4% | / | -106*
c1ccc(-c2cc3c(N4CCOCC4)ncnc3s2)cc1 | -30% | 2% | -6%[46.1 µM] | 3%[38.3 µM] | 5 | -97*
CCOC(=O)n1c(=O)oc2cc(S(=O)(=O)N3CCCCC3)ccc21 | -18% | 5%[0.074 µM] | -14%[46.1 µM] | 9% | -4 | -100*
Cc1cccc(C)c1NC(=S)NCCc1ccccn1 | -29% | / | 13% | -11% | / | -105*
O=C(ON=C1CCN(S(=O)(=O)c2ccccc2)CC1)c1cccc(Cl)c1 | -12% | -9%[10 µM] | -10%[46.1 µM] | 3% | 6 | -100*
CCOC(=O)c1c(Nc2cc(C)cc(C)c2)nnc(-c2ccccc2)c1-c1ccccc1 | / | / | / | / | 6 | /
Cc1ccc(S(=O)(=O)CC(=O)N2CCCC2)cc1 | -4% | -4%[0.074 µM] | -1%[46.1 µM] | 4% | -7 | -100*
O=C1CCC(=O)N1c1nc2n(n1)C(c1ccccc1)C=C(c1ccc(Br)cc1)N2 (stereo not drawn) | -17% | -13% | 9%[46.1 µM] | 11µM* | -17 | -28
CCCCNC(=O)c1cc2c(=O)n3cccc(C)c3nc2n1C | -3% | 0% | 6%[46.1 µM] | 6%[38.3 µM] | -4 | -20
Cc1cc(C)n(CC(O)CN2C(=O)NC(C)(C)C2=O)n1 (stereo not drawn) | -12% | -8%[0.074 µM] | -1%[46.1 µM] | 20%[38.3 µM] | 4 | -107*
O=C(c1cc(COc2ccc(F)cc2Cl)on1)N1CCC(OCc2cccnc2)CC1 | 11µM* | -56% | 6% | / | / | /
SMILES | HTT aggregate | HTT cytoprotect | NPSR antag | IMPase Li inh | IMPase cell inh | PNC inhibitor
COc1cccc(CNC(=O)C2CCC(CNS(=O)(=O)c3cccc4nsnc34)CC2)c1 (stereo not drawn) | -11% | -28% | -10%[46.1 µM] | -3%[38.3 µM] | 13 | -106*
Cc1ccc(NC(NC(=O)Cc2ccccc2)C(Cl)(Cl)Cl)cc1 (stereo not drawn) | -7% | 24%[10 µM] | -29%[46.1 µM] | 18% | -2 | -111*
COC(=O)c1c(NC(=O)C2CC2)sc(C(=O)Nc2ccccc2)c1C | 9% | -68% | -29% | 6% | / | /
COc1cccc(CN2CCN(Cc3ccc4c(NC(C)=O)cccc4n3)CC2CCO)c1 (stereo not drawn) | 2%[9.22 µM] | 14%[10 µM] | -9% | 9% | / | /
Cc1ccc(NC(=O)Cn2nnc(-c3ccccc3NC(=O)c3cccs3)n2)cc1 | ? | -86% | -1%[46.1 µM] | 30%[38.3 µM] | -2 | -88*
C=C(C)C(=O)/C=C/c1ccc(Br)cc1 | / | ? | / | 7% | / | /
COc1ccc(NC(=O)/C(Cl)=C(/Cl)S(=O)Cc2ccccc2Cl)cn1 (stereo not drawn) | ? | -170% | 5µM* | 34% | / | /
CC(C)(C)OC(=O)N1CCC(c2cc(=O)n3[nH]cc(C(=O)Nc4ccc(F)c(Cl)c4)c3n2)CC1 | -1%[9.22 µM] | -10%[10 µM] | ? | / | / | /
O=c1c2ccccc2sc2nc(C3CCCCC3)n(Cc3ccco3)c(=O)c12 | 0% | -9%[0.074 µM] | 10µM* | 35%[38.3 µM] | -1 | 7
O=C(C1CCCN(S(=O)(=O)c2cccc3nonc23)C1)N1CCN(c2ccccc2Cl)CC1 (stereo not drawn) | -25% | / | -30% | 6% | -2 | -21
C/C=C/c1ccc2oc(-c3ccc(O)cc3)c(C)c2c1 | / | -20% | / | 2% | / | /
COC(=O)n1c(=O)oc2cc(S(=O)(=O)N3CCCCC3)ccc21 | 20%[9.22 µM] | -8% | 4%[46.1 µM] | 12%[38.3 µM] | 6 | 20
Oc1ccccc1Cn1c(-c2ccccc2O)nc2ccccc21 | 25µM* | -7% | -8%[46.1 µM] | -15%[38.3 µM] | -11 | -14
O=C(NCc1ccccn1)Nc1cccc(NC(=O)NCc2ccccn2)c1 | 1% | -8% | 3%[46.1 µM] | 14%[38.3 µM] | 8 | 9
N#CCCn1c(=O)c(-c2ccc(Cl)cc2)nc2cnc(N3CCNCC3)nc21 | / | -91% | / | 4% | / | /
CN(C)c1ncnc2ccc(-c3ccccc3C(F)(F)F)cc12 | / | -6% | / | 4% | / | /
CN1c2ccccc2C(C)(C)C12CC(c1ccc(S(=O)(=O)N3CCCCC3)cc1)=NO2 (stereo not drawn) | -23% | -5%[10 µM] | 4% | -8% | / | ?
COC(=O)N1CCC2(CC1)CN(c1cccc(-c3ccccc3)c1)C2 | / | -99% | / | -3% | / | /
C=CCNc1sc(C(=O)c2cccs2)c(N)c1C#N | -6% | -13%[10 µM] | -4% | ? | 3 | -119*
CCCCC1=CC2=C(c3ccco3)C(=O)C(C)(OC(=O)c3ccc(OC)cc3)C(=O)C2=CN1CC(C)C (stereo not drawn) | 8%[9.22 µM] | -8%[10 µM] | 10µM* | ? | / | /
COC(=O)C(/C=C/C(C)Cc1cc(Br)cc(OCc2ccccc2)c1OC)OCc1ccccc1 (stereo not drawn) | / | -22%[10 µM] | / | / | / | /
N#Cc1c(-c2cccnc2)cc(-c2ccccc2)nc1N | 6%[9.22 µM] | -4%[10 µM] | -32% | / | / | /
COc1cc([N+](=O)[O-])cc(/C=N/NC(=O)C(C)Nc2ccccc2C)c1O (stereo not drawn) | 13µM* | -7%[10 µM] | -2% | 1% | / | -16
CCn1c(CSc2nc(C)cc(C)n2)nnc1SCC(=O)Nc1cccc2ccccc12 | 20% | 0% | -6%[46.1 µM] | 24%[38.3 µM] | -3 | -107*
